The target in test [1] is Atrial natriuretic peptide receptor 1 (Homo sapiens) (UniProt P16066). In words: Natriuretic polypeptide receptor (hNpr1) antagonism - Pilot screen (AID 1347049; calls by dose curve;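 further: HEK293 cells with hNpr1 and GloSensor cGMP luciferase stimulated by 0.1 nM hNppA; agonist-evoked cGMP luminescence read 20 min after hNppA addition; series mostly up to about 58 µM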). The essentials: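 Receptor antagonism read as cGMP-dependent luminescence in hNpr1/pGS-40F HEK293 cells: pre-read after 30 min compound exposure, post-read 20 min after hNppA agonist at 0.1 nM final, all at room temperature, protected from light; A-71915 titration as control.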

Test [2] concerns the target Atrial natriuretic peptide receptor 2 (Homo sapiens) (UniProt P20594). In words: Natriuretic polypeptide receptor (hNpr2) antagonism - Pilot subtype selectivity assay (AID 1347050; calls by dose curve). The essentials: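 Antagonist mode: compounds (LOPAC1280, seven 1:5 dilutions) added 30 min before 1 nM hNppC stimulation of hNpr2-HEK293 cGMP-sensor cells; luminescence read before and 20 min after agonist at ambient temperature.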

A short description of test [3]: NS1 protein of Zika virus - qHTS assay to identify small molecule inhibitors in human HEK 293 cells (AID 1347053). Further: series mostly up to about 46 µM; nearly all actives have a fitted effect of over 55% in size. Put shortly:
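Compound-treated (1 h pre-infection) HEK 293 cells infected with ZIKV MR766, MOI = 0.5; after 24 h at 37 C, NS1 read by TR-FRET; data normalized to uninfected and infected controls.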

Test [4] concerns the target T1, Tyrosine-protein phosphatase non-receptor type substrate 1 (Homo sapiens) + Leukocyte surface antigen CD47 (Homo sapiens) (UniProt P78324+Q08722). Nature of the test: CD47-SIRPalpha protein protein interaction - LANCE assay qHTS validation (AID 1347057; active means well fitted curve in the direction sought with a large enough effect in the signal ratio, with a control signal flat, not every such curve was filed as active; the % refers to the signal ratio; further: series mostly up to about 38 µM). The essentials:
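Inhibition of soluble CD47/SIRPalpha ectodomain association by titrated compounds, measured as 665/615 nm time-resolved FRET ratio after sequential 30 min room-temperature incubations.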

Test [5] concerns the target T1, Tyrosine-protein phosphatase non-receptor type substrate 1 (Homo sapiens) + Leukocyte surface antigen CD47 (Homo sapiens). Nature of the test: CD47-SIRPalpha protein protein interaction - HTRF assay qHTS validation (AID 1347058; active means well fitted curve in the direction sought with a large enough effect in the signal ratio, not every such curve was filed as active; the % refers to the signal ratio; further: series mostly up to about 38 µM). The essentials:
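Soluble extracellular domains (6His-CD47, Avi-tag-biotinylated SIRPalpha) in PBS pH 7.4 with 0.05% IGEPAL CA-630. Compounds were preincubated 30 min at RT with CD47 and anti-His-Eu, then SIRPalpha and SAV-XL665 were added. TR-FRET 665/615 ratio.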

The target is the same in test [6]. Nature of the test: CD47-SIRPalpha protein protein interaction - Alpha assay qHTS validation (AID 1347059).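 Further: bead proximity luminescence from CD47 binding SIRPalpha after compound preincubation with SIRPalpha.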 The essentials:
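AlphaScreen signal between CD47-His (12.5 nM) and biotin-SIRPalpha (25 nM) soluble extracellular domains, bead-captured via Ni-NTA and streptavidin. Compounds, in 7-point titrations, met SIRPalpha 30 min before CD47; PBS pH 7.4 with 0.05% IGEPAL.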

In test [7] the target is Parathyroid hormone/parathyroid hormone-related peptide receptor (Homo sapiens) (UniProt Q03431). In words: qHTS for PTHR1 Agonists: Optimization Screen against the NCGC LOPAC library (AID 1347079).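 Further: GloSensor cAMP luminescence in HEK-293 GP2 cells expressing human PTHR1 with IBMX.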 The essentials:
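HEK-293 GP2 cells, PTHR1 + GloSensor cAMP; 3000 cells/well, o/n. Luciferin + IBMX 0.5mM each (stock), 1 hr 37C. Cpd titration, 1 hr 37C. Lum after 15 min RT. Ctrl M-PTH(1-15) top 10uM.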

Test [8] is described as follows: qHTS of pediatric cancer cell lines to identify multiple opportunities for drug repurposing: Primary screen for TC32 cells (AID 1347089). Further: nearly all actives have a fitted effect of over 60% in size. Put shortly:
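qHTS, TC32, 48 h drug treatment, CellTiter-Glo luminescence as a proxy for metabolically active cells; primary top concentration 46 µM (MIPE 11-pt, NPC 8-pt); confirmatory 11-pt.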

Test [9] can be described thus: qHTS of pediatric cancer cell lines to identify multiple opportunities for drug repurposing: Primary screen for SJ-GBM2 cells (AID 1347091). Put shortly:
(§1)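 Cell viability, CellTiter-Glo luminescence; 500-1,000 cells/well, 8- or 11-point titration, 48 h compound exposure at 37 degrees C, 5% CO2. Controls: DMSO neutral, bortezomib 2.3 µM final as positive.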

Test [10] can be described thus: qHTS of pediatric cancer cell lines to identify multiple opportunities for drug repurposing: Primary screen for A673 cells (AID 1347092). Further: nearly all actives have a fitted effect of over 45% in size. Put shortly:
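Luminescence from CellTiter-Glo, taken after 15 min at room temperature, served as the proxy for metabolically active cells following 48 h treatment. Both potency and efficacy were taken from curves fitted to the titration data.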

The nature of test [11]: qHTS of pediatric cancer cell lines to identify multiple opportunities for drug repurposing: Primary screen for SK-N-MC cells (AID 1347093). Further: potency means the concentration at half of the fitted maximal effect. The essentials: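 Metabolically active cells were quantified by ATP-dependent luminescence (CellTiter-Glo, 15 min at room temperature) following 48 h treatment. Cells had been plated at 500-1,000 per well and settled for 5 h beforehand.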

Test [12] can be described thus: qHTS of pediatric cancer cell lines to identify multiple opportunities for drug repurposing: Primary screen for BT-37 cells (AID 1347094). Further: series mostly up to about 57 µM. Put shortly: (§2)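 500-1,000 cells/well; 5 h pre-incubation 37 °C/5% CO2; compound pinned; 48 h; CellTiter-Glo, 15 min RT; luminescence. MIPE 11-pt from 0.78 nM, NPC 8-pt from 0.59 nM final. Bortezomib 2.3 µM final as positive control.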

Test [13] can be described thus: qHTS of pediatric cancer cell lines to identify multiple opportunities for drug repurposing: Primary screen for NB-EBc1 cells (AID 1347095). The essentials:
as §2

Test [14] in a line: qHTS of pediatric cancer cell lines to identify multiple opportunities for drug repurposing: Primary screen for U-2 OS cells (AID 1347096). Further: nearly all actives have a fitted effect of over 50% in size. Put shortly:
(§3)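 Cells (500-1,000/well) rested 5 h, then received compounds for 48 h; metabolically active cells were measured by CellTiter-Glo luminescence. Final concentrations spanned up to 46 µM (MIPE, 11-point) or 0.59 nM-46 µM (NPC, 8-point) in primary screens, 11-point in follow-ups.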

A short description of test [15]: qHTS of pediatric cancer cell lines to identify multiple opportunities for drug repurposing: Primary screen for Saos-2 cells (AID 1347097). Further: nearly all actives have a fitted effect of over 40% in size. The essentials: as §2
Test [16] is described as follows: qHTS of pediatric cancer cell lines to identify multiple opportunities for drug repurposing: Primary screen for SK-N-SH cells (AID 1347098). Further: nearly all actives have a fitted effect of over 65% in size. Put shortly:
as §3

The nature of test [17]: qHTS of pediatric cancer cell lines to identify multiple opportunities for drug repurposing: Primary screen for NB1643 cells (AID 1347099). Further: nearly all actives have a fitted effect of over 50% in size. The essentials: as §2
A short description of test [18]: qHTS of pediatric cancer cell lines to identify multiple opportunities for drug repurposing: Primary screen for LAN-5 cells (AID 1347100). The essentials:
as §3

Test [19] is described as follows: qHTS of pediatric cancer cell lines to identify multiple opportunities for drug repurposing: Primary screen for BT-12 cells (AID 1347101). Further: nearly all actives have a fitted effect of over 25% in size. Put shortly:
as §3

Test [20] can be described thus: qHTS of pediatric cancer cell lines to identify multiple opportunities for drug repurposing: Primary screen for DAOY cells (AID 1347090). Further: series mostly up to about 46 µM; nearly all actives have a fitted effect of over 55% in size. The essentials:
as §1

From PubChem BioAssay (NCATS) come the findings set out here.

“And” between values parts separate entries of the source, which are not always exact repeats. Equal entries are not always repeated. Results filed as inconclusive are left out. The source made the active and inactive calls. Unless noted, the call rests on the fitted dose curve; in most records, active means well fitted curve in the direction sought with a large enough effect; inconclusive means small, poorly fitted or top-dose-only effect, or another doubt; inactive means no such curve, though single readings can be large; an effect the other way counts as inactive or inconclusive.

Atrial natriuretic peptide receptor 1 (Homo sapiens), sequence (P16066 whole entry, looked up): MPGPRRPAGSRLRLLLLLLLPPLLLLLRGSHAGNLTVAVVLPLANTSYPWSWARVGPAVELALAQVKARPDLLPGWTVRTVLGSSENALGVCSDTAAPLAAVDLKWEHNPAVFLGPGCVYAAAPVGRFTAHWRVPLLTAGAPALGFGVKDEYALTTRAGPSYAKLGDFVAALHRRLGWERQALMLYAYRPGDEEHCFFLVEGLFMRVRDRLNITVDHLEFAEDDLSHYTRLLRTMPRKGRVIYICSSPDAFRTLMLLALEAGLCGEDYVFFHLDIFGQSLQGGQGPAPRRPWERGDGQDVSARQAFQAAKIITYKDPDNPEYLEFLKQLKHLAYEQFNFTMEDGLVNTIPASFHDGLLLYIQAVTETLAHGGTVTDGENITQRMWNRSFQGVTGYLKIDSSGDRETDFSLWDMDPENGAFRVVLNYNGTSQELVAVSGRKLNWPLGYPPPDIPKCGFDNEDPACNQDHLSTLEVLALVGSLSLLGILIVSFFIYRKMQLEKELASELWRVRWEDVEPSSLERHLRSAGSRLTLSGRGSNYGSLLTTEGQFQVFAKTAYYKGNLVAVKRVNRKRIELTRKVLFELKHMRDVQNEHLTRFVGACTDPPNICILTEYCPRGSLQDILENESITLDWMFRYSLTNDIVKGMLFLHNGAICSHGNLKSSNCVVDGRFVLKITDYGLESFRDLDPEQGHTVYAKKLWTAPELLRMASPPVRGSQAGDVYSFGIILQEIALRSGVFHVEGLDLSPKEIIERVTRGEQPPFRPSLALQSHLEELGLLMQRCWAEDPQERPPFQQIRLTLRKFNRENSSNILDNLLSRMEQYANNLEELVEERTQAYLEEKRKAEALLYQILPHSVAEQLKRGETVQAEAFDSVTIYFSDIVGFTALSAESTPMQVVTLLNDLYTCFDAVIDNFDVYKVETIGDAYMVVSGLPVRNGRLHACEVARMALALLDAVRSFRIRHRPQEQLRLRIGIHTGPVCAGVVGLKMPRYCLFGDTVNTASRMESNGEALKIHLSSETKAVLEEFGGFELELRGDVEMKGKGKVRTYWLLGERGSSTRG
Parathyroid hormone/parathyroid hormone-related peptide receptor (Homo sapiens), sequence (Q03431 whole entry, looked up): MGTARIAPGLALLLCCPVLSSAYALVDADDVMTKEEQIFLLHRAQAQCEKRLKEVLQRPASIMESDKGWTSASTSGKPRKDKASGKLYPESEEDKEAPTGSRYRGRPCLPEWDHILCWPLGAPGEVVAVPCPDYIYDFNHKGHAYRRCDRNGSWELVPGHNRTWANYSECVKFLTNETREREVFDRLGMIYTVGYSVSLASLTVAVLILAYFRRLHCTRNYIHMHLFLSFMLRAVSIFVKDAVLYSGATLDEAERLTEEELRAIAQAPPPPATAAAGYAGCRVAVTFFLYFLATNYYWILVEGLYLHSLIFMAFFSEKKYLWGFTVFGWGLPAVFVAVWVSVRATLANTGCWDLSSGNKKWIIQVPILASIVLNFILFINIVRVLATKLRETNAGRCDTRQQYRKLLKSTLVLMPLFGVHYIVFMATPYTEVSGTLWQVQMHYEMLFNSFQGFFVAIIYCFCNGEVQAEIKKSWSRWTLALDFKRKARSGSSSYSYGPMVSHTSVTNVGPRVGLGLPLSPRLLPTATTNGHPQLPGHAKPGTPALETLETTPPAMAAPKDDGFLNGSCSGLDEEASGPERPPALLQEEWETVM
Atrial natriuretic peptide receptor 2 (Homo sapiens), sequence (P20594 whole entry, looked up): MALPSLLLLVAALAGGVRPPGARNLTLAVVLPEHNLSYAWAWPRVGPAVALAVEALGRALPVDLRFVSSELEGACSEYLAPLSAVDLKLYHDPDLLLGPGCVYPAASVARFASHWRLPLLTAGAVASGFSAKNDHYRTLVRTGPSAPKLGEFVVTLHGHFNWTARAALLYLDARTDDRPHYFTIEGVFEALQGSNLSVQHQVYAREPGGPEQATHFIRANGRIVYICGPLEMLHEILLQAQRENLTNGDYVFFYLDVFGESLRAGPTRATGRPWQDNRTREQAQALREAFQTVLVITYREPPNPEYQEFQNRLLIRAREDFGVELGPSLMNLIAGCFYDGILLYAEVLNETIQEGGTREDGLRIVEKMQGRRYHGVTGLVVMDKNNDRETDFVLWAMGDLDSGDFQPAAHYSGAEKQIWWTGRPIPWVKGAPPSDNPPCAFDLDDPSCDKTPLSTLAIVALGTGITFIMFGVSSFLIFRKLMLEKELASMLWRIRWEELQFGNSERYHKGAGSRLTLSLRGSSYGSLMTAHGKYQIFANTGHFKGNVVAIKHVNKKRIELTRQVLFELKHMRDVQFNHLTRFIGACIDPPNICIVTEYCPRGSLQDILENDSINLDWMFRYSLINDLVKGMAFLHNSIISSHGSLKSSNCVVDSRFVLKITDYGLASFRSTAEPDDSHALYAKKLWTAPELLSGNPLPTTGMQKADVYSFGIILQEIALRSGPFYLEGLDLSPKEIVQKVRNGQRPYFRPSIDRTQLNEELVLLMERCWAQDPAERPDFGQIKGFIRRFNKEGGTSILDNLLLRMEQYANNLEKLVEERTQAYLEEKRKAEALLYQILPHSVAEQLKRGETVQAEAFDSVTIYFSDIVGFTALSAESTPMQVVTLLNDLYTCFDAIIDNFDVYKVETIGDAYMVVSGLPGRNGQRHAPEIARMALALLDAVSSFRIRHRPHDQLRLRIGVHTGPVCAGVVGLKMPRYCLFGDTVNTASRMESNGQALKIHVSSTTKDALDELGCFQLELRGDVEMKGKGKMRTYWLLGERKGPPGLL
T1 sequence (P78324 whole entry, looked up, the tested form may be a part): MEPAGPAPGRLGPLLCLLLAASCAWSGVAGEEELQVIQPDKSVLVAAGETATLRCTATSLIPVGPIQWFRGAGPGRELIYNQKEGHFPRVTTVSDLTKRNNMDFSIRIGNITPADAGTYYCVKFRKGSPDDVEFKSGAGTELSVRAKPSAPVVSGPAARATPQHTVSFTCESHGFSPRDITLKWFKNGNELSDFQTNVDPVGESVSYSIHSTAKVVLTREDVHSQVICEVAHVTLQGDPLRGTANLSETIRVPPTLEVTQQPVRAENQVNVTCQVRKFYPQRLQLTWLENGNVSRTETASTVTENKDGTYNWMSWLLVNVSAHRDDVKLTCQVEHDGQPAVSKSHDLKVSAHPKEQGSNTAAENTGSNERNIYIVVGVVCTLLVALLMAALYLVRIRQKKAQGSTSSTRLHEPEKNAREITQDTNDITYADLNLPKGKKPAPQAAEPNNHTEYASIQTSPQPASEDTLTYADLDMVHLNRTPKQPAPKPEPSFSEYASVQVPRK
T1 sequence (Q08722 whole entry, looked up, the tested form may be a part): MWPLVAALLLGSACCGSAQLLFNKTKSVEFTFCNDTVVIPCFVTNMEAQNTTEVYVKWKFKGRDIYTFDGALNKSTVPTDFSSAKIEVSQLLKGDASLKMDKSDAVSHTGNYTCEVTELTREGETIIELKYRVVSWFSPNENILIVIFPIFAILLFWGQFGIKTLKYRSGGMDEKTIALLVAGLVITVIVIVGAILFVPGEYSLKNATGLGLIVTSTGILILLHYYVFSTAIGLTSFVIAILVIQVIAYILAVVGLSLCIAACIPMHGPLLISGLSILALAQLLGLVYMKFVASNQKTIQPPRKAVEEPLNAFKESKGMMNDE

`CCOC(=O)c1ncn2c1CN(C)C(=O)c1cc(F)ccc1-2`: the Potency result in test [1], in test [2], in [3], in [6], in test [7] and in test [8] was “inactive” each time. The Potency entry in [9], in test [10], in test [11], in [12], in test [13] and in test [14] was “inactive” throughout. Moreover, the Potency result in [15], in test [16], in test [17], in test [18] and in [19] was “inactive” in each case. In addition, the outcome in [4] and in test [5] was inactive.
Turning to `O=C(C1CCCCC1)N1CC(=O)N2CCc3ccccc3C2C1` (stereo not drawn), the Potency result in test [1], in test [2], in [3], in test [6], in test [7] and in test [20] was “inactive” in each case. Also, the Potency entry in [9], in test [10], in test [11], in test [12], in test [13] and in test [14] was “inactive” in each case. For the same molecule, the Potency result in test [15], in test [16], in test [17], in test [18] and in test [19] was “inactive” in each case. Besides, the outcome in test [4] and in test [5] was inactive.
For `Nc1ccn([C@H]2CC[C@@H](CO)O2)c(=O)n1`, the Potency entry in [1], in [2], in test [3], in test [6], in test [7] and in test [8] was “inactive” each time. The Potency result in test [20], in test [9], in test [10], in test [12], in [13] and in [14] was “inactive” throughout. Further, the Potency result in [15], in test [16], in test [17], in [18] and in [19] was “inactive” throughout. For the same molecule, the outcome in test [4] and in test [5] was inactive. Moreover, the Potency in [11] was 18.7 µM (active) and 21.1 µM (active).
`NCCCCCC(=O)O`: the Potency entry in test [1], in [2], in test [3], in test [6], in test [7] and in test [20] was “inactive” in each case. Further, the Potency entry in [9], in test [10], in test [11], in test [12], in test [13] and in test [14] was “inactive” throughout. In addition, the Potency result in test [15], in [16], in test [17], in test [18] and in test [19] was “inactive” throughout. For the same molecule, the result in test [4] and in [5] was inactive.
Turning to `COc1ccccc1OCC(O)CN1CCN(CC(=O)Nc2c(C)cccc2C)CC1` (stereo not drawn), the Potency result in [1], in [2], in [3], in test [6], in [7] and in [8] was “inactive” each time. The Potency entry in [20], in test [9], in [10], in test [12], in [13] and in test [14] was “inactive” each time. For the same molecule, the Potency result in [15], in [16], in test [17], in [18] and in [19] was “inactive” each time. Moreover, the outcome in test [4] and in [5] was inactive.
For `N[C@@H](Cc1c[nH]c2ccc(O)cc12)C(=O)O`, the Potency entry in test [1], in test [2], in test [3], in [6], in [7] and in test [8] was “inactive” each time. The Potency entry in test [20], in test [9], in test [10], in test [11], in test [14] and in test [15] was “inactive” each time. Also, the Potency result in test [17], in test [18] and in test [19] was “inactive” in each case. Moreover, the outcome in test [4] and in test [5] was inactive.
